This note sets out measurements from PubChem BioAssay (Tox21).

Records with an inconclusive call do not appear. Activity calls are given as the source filed them. The call rests on the fitted dose curve.

The target of experiment [1] is Acetylcholinesterase (Homo sapiens) (UniProt P22303). Description: Acetylcholinesterase (AChE) small molecule antagonists: colormetric cell-based qHTS assay (AID 1347395). Further: nearly all actives have a fitted effect of over 30% in size. Further: potency means the concentration at half of the fitted maximal effect. The method, boiled down:
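SH-SY5Y cells; cpd 30 min 37 C; + DTNB/acetylthiocholine, 90 min 37 C; colorimetric thiocholine read; qHTS.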

For experiment [2] the target is unchanged. Description: Acetylcholinesterase (AChE) small molecule antagonists: enzyme-based qHTS assay (AID 1347397). Further: nearly all actives have a fitted effect of over 55% in size. Further: potency means the concentration at half of the fitted maximal effect. The following applies: Potency: AChE enzyme activity inhibition; outcome: AChE enzyme activity inhibition. The procedure, abridged:
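Colorimetric DTNB read-out of thiocholine released from acetylthiocholine by recombinant human AChE (50 mU/mL as dispensed). Compounds were preincubated 30 min at RT before substrate/DTNB addition, with a 10 min RT reaction.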

Experiment [3] has the same target. The experiment in a line: Acetylcholinesterase (AChE) small molecule antagonists: enzyme-based qHTS assay with human liver microsomes (AID 1347399). Further: nearly all actives have a fitted effect of over 60% in size. The following applies: Potency: qHTS inhibition; outcome: qHTS inhibition. The method, boiled down: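 Recombinant human AChE (50 mU/mL in the enzyme mix) and human liver microsomes (0.25 mg/mL final) were preincubated with compound and NADPH (0.25 mg/mL final) for 30 min at 37 C. Acetylthiocholine/DTNB was then added; thiocholine was read colorimetrically after 10 min at room temperature.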
On the % scale 0 is the no-effect control and ±100 the full control effect.

Chain of Acetylcholinesterase (Homo sapiens) (P22303 whole entry, looked up): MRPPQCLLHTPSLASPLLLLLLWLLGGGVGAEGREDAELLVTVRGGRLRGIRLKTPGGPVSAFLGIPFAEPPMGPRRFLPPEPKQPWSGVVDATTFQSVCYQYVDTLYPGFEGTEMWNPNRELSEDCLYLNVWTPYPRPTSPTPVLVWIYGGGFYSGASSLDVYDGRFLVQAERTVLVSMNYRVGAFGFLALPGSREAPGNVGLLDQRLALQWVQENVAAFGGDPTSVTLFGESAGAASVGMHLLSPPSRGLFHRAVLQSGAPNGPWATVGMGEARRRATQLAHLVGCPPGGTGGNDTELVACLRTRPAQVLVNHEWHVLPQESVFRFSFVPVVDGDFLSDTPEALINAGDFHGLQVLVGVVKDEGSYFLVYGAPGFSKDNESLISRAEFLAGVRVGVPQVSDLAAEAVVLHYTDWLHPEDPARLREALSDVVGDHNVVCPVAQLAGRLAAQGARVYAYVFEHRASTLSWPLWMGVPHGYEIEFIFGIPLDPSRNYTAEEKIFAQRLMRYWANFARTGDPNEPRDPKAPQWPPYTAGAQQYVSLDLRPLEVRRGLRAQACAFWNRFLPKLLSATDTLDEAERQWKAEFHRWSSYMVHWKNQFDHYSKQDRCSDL

Take `CN(C/C=C/c1ccccc1)Cc1cccc2ccccc12`: the compound was called inactive in experiment [1], in experiment [2] and in experiment [3].
For the compound `CCC(Cc1ccccc1)(C(=O)c1ccc(N2CCOCC2)cc1)N(C)C` (centres undefined), the Potency result in experiment [1], in experiment [2] and in experiment [3] was “inactive” in each case.
For the compound `CN1C(=O)c2ccc([N+](=O)[O-])cc2C1=O`, the Potency entry in experiment [1], in experiment [2] and in experiment [3] was “inactive” throughout.
With `C[n+]1cc2c3c(ccc2c2ccc4cc5c(cc4c21)OCO5)OCO3`, the Potency in experiment [1] is 10.7 µM (active); in experiment [2], 16.9 µM (active). In experiment [3], the activity change, negative = inhibition was -3.24% [at 23.6 µM] (inactive).
`OC1(c2ccccc2)CCNCC1`: the Potency entry in experiment [1], in experiment [2] and in experiment [3] was “inactive” each time.
For `CSc1ccc2c(c1)C(N1CCN(C)CC1)Cc1ccccc1S2` (centres undefined), the Potency result in experiment [1], in experiment [2] and in experiment [3] was “inactive” in each case.
Consider `CN(CCOc1ccc(NS(C)(=O)=O)cc1)CCc1ccc(NS(C)(=O)=O)cc1`, for which the Potency in experiment [1] is 17.4 µM (active). Besides, the Potency entry in experiment [2] and in experiment [3] was “inactive” throughout.
With `NC/C=C/C(=O)O`, the Potency result in experiment [1], in experiment [2] and in experiment [3] was “inactive” each time.
For the compound `c1cc2c3c(c1)ccc1cccc(c13)C2`, the Potency entry in experiment [1], in experiment [2] and in experiment [3] was “inactive” each time.
`CCO[C@H](Cc1ccc(OCCc2ccc(OS(C)(=O)=O)cc2)cc1)C(=O)O`: the Potency entry in experiment [1], in experiment [2] and in experiment [3] was “inactive” throughout.
With `CN(C(=O)c1c(O)c2ccccc2n(C)c1=O)c1ccccc1`, the Potency result in experiment [1], in experiment [2] and in experiment [3] was “inactive” throughout.
As for `CCCCCCCCCCCCN(CCO)CCO`, the Potency entry in experiment [1], in experiment [2] and in experiment [3] was “inactive” throughout.
Take `CN(C)CC[C@@H](c1ccc(Br)cc1)c1ccccn1`: the Potency entry in experiment [1], in experiment [2] and in experiment [3] was “inactive” in each case.
For the compound `CC1(COc2ccc(CC3SC(=O)NC3=O)cc2)CCCCC1` (centres undefined), the Potency entry in experiment [1], in experiment [2] and in experiment [3] was “inactive” each time.
For `COc1c(C)c2c(c(O)c1C/C=C(\C)CCC(=O)OCCN1CCOCC1)C(=O)OC2`, in experiment [1], the Potency is 27.5 µM (active). For the same compound, the Potency entry in experiment [2] and in experiment [3] was “inactive” each time.
Turning to `CCCCCCCCCCCCSCCOCCO`, the Potency result in experiment [1], in experiment [2] and in experiment [3] was “inactive” throughout.
Turning to `Cc1onc(-c2c(Cl)cccc2Cl)c1C(=O)Cl`, the Potency entry in experiment [1], in experiment [2] and in experiment [3] was “inactive” each time.
`Nc1ccc(N=Nc2ccccc2)c(N)c1`: the Potency entry in experiment [1], in experiment [2] and in experiment [3] was “inactive” throughout.
As for `O=C(O)/C=C(\CC(=O)O)C(=O)O`, the Potency result in experiment [1], in experiment [2] and in experiment [3] was “inactive” each time.
`CN(C)CCN(Cc1ccccc1)c1ccccn1`: the Potency result in experiment [1], in experiment [2] and in experiment [3] was “inactive” throughout.
As for `CCCOC(C(=O)OC1CCN(C)CC1)(c1ccccc1)c1ccccc1`, the Potency entry in experiment [1], in experiment [2] and in experiment [3] was “inactive” each time.
For `CCO[C@@H]1O[C@H](C(COCc2ccccc2)OCc2ccccc2)[C@H](OCc2ccccc2)[C@H]1O` (some centres undefined), the Potency entry in experiment [1], in experiment [2] and in experiment [3] was “inactive” each time.
On to `O=C(/C=C/c1ccccc1)NCCO`, for which the Potency result in experiment [1], in experiment [2] and in experiment [3] was “inactive” in each case.
For `CC(C)c1ccc2oc3nc(N)c(C(=O)O)cc3c(=O)c2c1`, the Potency entry in experiment [1], in experiment [2] and in experiment [3] was “inactive” in each case.
For `CC1(CN2CCC(n3c(=O)[nH]c4ccccc43)CC2)OCc2ccccc2-n2cccc21` (centres undefined), the Potency result in experiment [1], in experiment [2] and in experiment [3] was “inactive” each time.
With `O=C(O)c1cc(O)c2ccccc2c1O`, the Potency entry in experiment [1], in experiment [2] and in experiment [3] was “inactive” each time.
Consider `CO[Si](CCC1CCC2OC2C1)(OC)OC` (centres undefined), for which the Potency result in experiment [1], in experiment [2] and in experiment [3] was “inactive” each time.
Consider `O=C(O)/C=C/c1ccccc1`, for which the Potency result in experiment [1], in experiment [2] and in experiment [3] was “inactive” in each case.
`CC(=O)c1ccc2c(c1)CCCC2`: the Potency result in experiment [1], in experiment [2] and in experiment [3] was “inactive” throughout.
Regarding `O=C(O)c1cccnc1C(=O)O`, the Potency entry in experiment [1], in experiment [2] and in experiment [3] was “inactive” in each case.
For `C=C(C)C(=O)OCCOCC`, the Potency result in experiment [1], in experiment [2] and in experiment [3] was “inactive” in each case.
Take `COc1c(N2C[C@@H]3CCCN[C@@H]3C2)c(F)cc2c(=O)c(C(=O)O)cn(C3CC3)c12`: the Potency result in experiment [1], in experiment [2] and in experiment [3] was “inactive” in each case.
Consider `CC(=O)[C@]1(O)Cc2c(O)c3c(c(O)c2[C@@H](O[C@H]2C[C@H](N)[C@H](O)[C@H](C)O2)C1)C(=O)c1ccccc1C3=O`, for which the Potency in experiment [1] was 17.4 µM (active). Moreover, the Potency entry in experiment [2] and in experiment [3] was “inactive” each time.
Regarding `O=C1CCc2cc(OCCCCc3nnnn3C3CCCCC3)ccc2N1`, the Potency in experiment [1] is 24.5 µM (active). For the same compound, the Potency result in experiment [2] and in experiment [3] was “inactive” in each case.
For `CC(=O)[C@H]1CC[C@H]2[C@@H]3C=CC4=CC(=O)CC[C@@]4(C)[C@@H]3CC[C@]12C`, the Potency entry in experiment [1], in experiment [2] and in experiment [3] was “inactive” in each case.
For the compound `C=C[Si](C)(C)O[Si](C)(C)C=C`, the Potency entry in experiment [1], in experiment [2] and in experiment [3] was “inactive” each time.
`COc1ccnc(CS(=O)c2nc3cc(OC(F)F)ccc3[nH]2)c1OC` (centres undefined): the Potency entry in experiment [1], in experiment [2] and in experiment [3] was “inactive” throughout.
For `c1ccc(-c2nn[nH]n2)cc1`, the Potency entry in experiment [1], in experiment [2] and in experiment [3] was “inactive” in each case.
Regarding `C=CN1CCCCCC1=O`, the Potency result in experiment [1], in experiment [2] and in experiment [3] was “inactive” each time.
For the compound `CN(C)CCCSc1ccccc1NC(=O)/C=C/c1ccccc1`, the Potency entry in experiment [1], in experiment [2] and in experiment [3] was “inactive” each time.
For the compound `COC(=O)C(c1ccccc1Cl)N1CCc2sccc2C1` (centres undefined), the Potency entry in experiment [1], in experiment [2] and in experiment [3] was “inactive” each time.
With `CN1[C@@H]2CC[C@H]1CC(OC(=O)C(O)c1ccccc1)C2` (some centres undefined), the Potency entry in experiment [1], in experiment [2] and in experiment [3] was “inactive” in each case.
Turning to `N=C(N)c1ccc2cc(OC(=O)c3ccc(N=C(N)N)cc3)ccc2c1`, the Potency in experiment [1] is 27.5 µM (active). For the same compound, the call in experiment [2] and in experiment [3] was inactive.
